Data on ten compounds can be found in PubChem BioAssay (Tox21).

The structures appear in SMILES notation. Records with an inconclusive call do not appear. Calls of active or inactive are those of the source. Calls come from the whole dose curve; as a rule, active = well fitted curve in the direction sought with a large enough effect in the repeat runs; inconclusive = weak or mixed curves; inactive = no such curve, though single readings can be large; an effect the other way counts as inactive or inconclusive.

Assay [1] is described as follows: Caspase-3/7 induction in CHO-K1 cells by small molecules, qHTS assay (AID 1346980). Note: nearly all actives have a fitted effect of over 15% in size. Note: potency is the fitted concentration of half-maximal effect. As to conditions: CHO-K1 caspase-3/7 induction, Caspase-Glo luminescence, 17 h; series mostly up to 92.4 µM. In outline:
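Wild-type cells were seeded at 1,500 per well and settled 5 hr at 37 C, 5% CO2, then exposed to DMSO-dissolved compounds for 17 hr. Caspase-Glo 3/7 reagent was added, and luminescence was read after 30min at room temperature.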
On the technique in general: qHTS replaces the single test concentration by a dilution series.

The nature of assay [2]: Caspase-3/7 induction in HepG2 cells by small molecules, qHTS cell viability counter screen (AID 1346981). Note: nearly all actives have a fitted effect of over 30% in size. Note: potency is the fitted concentration of half-maximal effect. As to conditions: CellTiter-Fluor fluorescence, 17 h; series mostly up to 92.4 µM. In outline: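 Multiplexed with the caspase-3/7 assay: HepG2 cells, 16 hr compound treatment, CellTiter-Fluor viability detection by fluorescence.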
Assay [3] concerns the target Nuclear receptor subfamily 1 group I member 2 (Homo sapiens) (UniProt O75469). Description: Human pregnane X receptor (PXR) small molecule agonists, qHTS assay (AID 1346982). Note: nearly all actives have a fitted effect of over 35% in size. Note: potency is the fitted concentration of half-maximal effect. As to conditions: PXR-Luc HepG2, CYP3A4 luciferase reporter, 24 h; series mostly up to 92.4 µM. The essentials: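 We seeded PXR-Luc HepG2 cells in assay medium containing 5% charcoal-stripped FBS, added compounds 5 hr later, incubated 24 hr, and read luminescence with ONE-Glo reagent.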

In assay [4] the target is Cytochrome P450 2C19 (Homo sapiens) (UniProt P33261). Description: Cytochrome P450 Family 2 Subfamily C Member 19 (CYP2C19) small molecule antagonists: luciferase reporter qHTS assay (AID 1671197). Note: nearly all actives have a fitted effect of over 65% in size. Note: potency is the fitted concentration of half-maximal effect. The conditions noted are these: P450-Glo CYP2C19 enzyme, luciferin luminescence, 1 h; series mostly up to 115 µM. The essentials:
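Quantitative high-throughput screen of the Tox21 library using CYP2C19 with proluciferin substrate. Reaction: NADPH regeneration, 37C, 1 h, after 10 min compound preincubation at room temperature. Readout: luminescence.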
(In general: Reporter assays use an easily measured gene product as a stand-in for the process of interest.)

Assay [5] concerns the target Cytochrome P450 2C9 (Homo sapiens) (UniProt P11712). Description: Cytochrome P450 Family 2 Subfamily C Member 9 (CYP2C9) small molecule antagonists: luciferase reporter qHTS assay (AID 1671198). Note: nearly all actives have a fitted effect of over 50% in size. Note: potency is the fitted concentration of half-maximal effect. As to conditions: P450-Glo CYP2C9 enzyme assay, luciferin luminescence; series mostly up to 115 µM. In outline:
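CYP2C9 activity was measured with a P450-Glo proluciferin substrate. Enzyme–substrate mix was held with compound for 10 min at room temperature, then NADPH regeneration solution was added for 1 h at 37C. Luciferin product was read as luminescence.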

The target in assay [6] is Cytochrome P450 1A2 (Homo sapiens) (UniProt P05177). Description: Cytochrome P450 Family 1 Subfamily A Member 2 (CYP1A2) small molecule antagonists: luciferase reporter qHTS assay (AID 1671199). Note: nearly all actives have a fitted effect of over 50% in size. Note: potency is the fitted concentration of half-maximal effect. The conditions noted are these: P450-Glo CYP1A2 enzyme, luciferin luminescence, 1 h; series mostly up to 115 µM. The essentials: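 CYP1A2 turnover of a luminogenic substrate was quantified after 1 h with NADPH regeneration at room temperature. Furafylline served as positive control.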

The target in assay [7] is Cytochrome P450 3A4 (Homo sapiens) (UniProt P08684). Briefly: Cytochrome P450 Family 3 Subfamily A Member 4 (CYP3A4) small molecule antagonists: luciferase reporter qHTS assay (AID 1671201). Note: nearly all actives have a fitted effect of over 50% in size. Note: potency is the fitted concentration of half-maximal effect. The conditions noted are these: P450-Glo CYP3A4 enzyme, luciferin luminescence, 1 h; series mostly up to 115 µM. In outline: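 Setup: enzyme-substrate mix, compound pin transfer, 10 min RT. Reaction: NADPH regeneration solution, 1 h RT. Readout: detection reagent stops turnover, luminescence measured after 20 min, expressed in relative luminescence units.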

Assay [8] has as its target Cytochrome P450 2D6 (Homo sapiens) (UniProt P10635). Briefly: Cytochrome P450 Family 2 Subfamily D Member 6 (CYP2D6) small molecule antagonists: luciferase reporter qHTS assay (AID 1671196). Note: nearly all actives have a fitted effect of over 50% in size. The conditions noted are these: P450-Glo CYP2D6 enzyme assay, luciferin luminescence, 1 h; series mostly up to 115 µM. In outline:
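Luminescence (RLU), read 20 min after detection reagent, indicated CYP2D6 conversion of proluciferin to luciferin during a 1 h NADPH-dependent reaction at room temperature.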

Assay [9] addresses Voltage-gated inwardly rectifying potassium channel KCNH2 (Homo sapiens) (UniProt Q12809). Description: Human Ether-a-go-go-Related Gene (hERG) channel small molecule antagonists: fluorescence cell-based qHTS assay (AID 1671200). As to conditions: hERG-U2OS cells, FluxOR thallium flux fluorescence; series mostly up to 76.8 µM. In outline:
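Measured: Tl+ flux via fluorescence (480/540 nm) in hERG-expressing U2OS cells after 1 h dye loading at room temperature.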

Chain of Cytochrome P450 3A4 (Homo sapiens) (P08684 whole entry, looked up): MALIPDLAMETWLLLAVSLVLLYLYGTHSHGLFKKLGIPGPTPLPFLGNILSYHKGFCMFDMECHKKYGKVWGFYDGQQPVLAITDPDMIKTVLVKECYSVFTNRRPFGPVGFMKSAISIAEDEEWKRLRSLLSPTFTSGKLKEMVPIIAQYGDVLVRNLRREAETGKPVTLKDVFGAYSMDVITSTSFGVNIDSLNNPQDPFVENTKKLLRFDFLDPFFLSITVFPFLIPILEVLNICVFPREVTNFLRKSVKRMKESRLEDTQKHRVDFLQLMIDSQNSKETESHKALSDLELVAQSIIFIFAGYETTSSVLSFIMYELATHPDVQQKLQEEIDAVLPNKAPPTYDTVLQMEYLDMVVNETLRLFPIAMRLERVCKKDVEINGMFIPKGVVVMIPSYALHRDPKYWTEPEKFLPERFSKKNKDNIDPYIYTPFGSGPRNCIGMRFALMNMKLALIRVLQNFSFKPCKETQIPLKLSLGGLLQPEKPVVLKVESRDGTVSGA
Chain of Cytochrome P450 2D6 (Homo sapiens) (P10635 whole entry, looked up): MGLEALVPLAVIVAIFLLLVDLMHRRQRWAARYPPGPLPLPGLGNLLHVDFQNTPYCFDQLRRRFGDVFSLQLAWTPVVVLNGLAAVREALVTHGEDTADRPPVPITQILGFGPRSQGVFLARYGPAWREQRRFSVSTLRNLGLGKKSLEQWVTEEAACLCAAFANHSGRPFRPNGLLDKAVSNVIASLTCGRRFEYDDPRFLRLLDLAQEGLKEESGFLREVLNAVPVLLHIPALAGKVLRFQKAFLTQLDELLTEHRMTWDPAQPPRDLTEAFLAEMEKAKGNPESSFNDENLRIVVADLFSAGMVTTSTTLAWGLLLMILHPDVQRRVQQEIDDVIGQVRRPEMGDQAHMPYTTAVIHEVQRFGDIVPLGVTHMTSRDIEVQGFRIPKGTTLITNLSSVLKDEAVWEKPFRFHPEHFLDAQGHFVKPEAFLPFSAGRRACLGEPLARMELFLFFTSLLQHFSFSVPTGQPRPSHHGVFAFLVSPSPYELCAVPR
Chain of Nuclear receptor subfamily 1 group I member 2 (Homo sapiens) (O75469 whole entry, looked up): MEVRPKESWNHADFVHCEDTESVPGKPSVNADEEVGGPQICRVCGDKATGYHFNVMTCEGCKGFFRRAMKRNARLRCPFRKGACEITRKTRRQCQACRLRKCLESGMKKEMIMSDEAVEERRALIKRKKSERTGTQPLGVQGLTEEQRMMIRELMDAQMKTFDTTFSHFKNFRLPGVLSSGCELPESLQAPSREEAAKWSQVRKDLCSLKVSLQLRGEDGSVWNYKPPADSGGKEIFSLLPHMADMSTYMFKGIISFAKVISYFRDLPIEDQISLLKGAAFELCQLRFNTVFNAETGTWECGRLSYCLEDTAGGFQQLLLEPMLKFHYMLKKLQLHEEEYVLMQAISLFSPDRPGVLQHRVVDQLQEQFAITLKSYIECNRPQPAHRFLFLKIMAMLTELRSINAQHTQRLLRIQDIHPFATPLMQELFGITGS
Chain of Cytochrome P450 2C9 (Homo sapiens) (P11712 whole entry, looked up): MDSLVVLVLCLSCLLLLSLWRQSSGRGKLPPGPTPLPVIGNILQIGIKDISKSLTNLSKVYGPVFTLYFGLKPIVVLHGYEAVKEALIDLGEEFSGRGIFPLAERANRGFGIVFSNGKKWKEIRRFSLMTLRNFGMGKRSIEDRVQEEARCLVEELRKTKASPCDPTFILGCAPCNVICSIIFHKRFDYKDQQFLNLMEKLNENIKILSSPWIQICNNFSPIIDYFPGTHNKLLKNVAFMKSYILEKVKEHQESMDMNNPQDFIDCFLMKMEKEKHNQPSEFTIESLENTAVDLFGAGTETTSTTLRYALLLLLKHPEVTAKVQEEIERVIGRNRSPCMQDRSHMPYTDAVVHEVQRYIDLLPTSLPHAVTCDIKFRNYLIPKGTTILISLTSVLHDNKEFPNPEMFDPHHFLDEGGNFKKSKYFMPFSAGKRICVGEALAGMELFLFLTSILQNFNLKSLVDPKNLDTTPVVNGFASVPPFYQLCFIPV
Chain of Cytochrome P450 1A2 (Homo sapiens) (P05177 whole entry, looked up): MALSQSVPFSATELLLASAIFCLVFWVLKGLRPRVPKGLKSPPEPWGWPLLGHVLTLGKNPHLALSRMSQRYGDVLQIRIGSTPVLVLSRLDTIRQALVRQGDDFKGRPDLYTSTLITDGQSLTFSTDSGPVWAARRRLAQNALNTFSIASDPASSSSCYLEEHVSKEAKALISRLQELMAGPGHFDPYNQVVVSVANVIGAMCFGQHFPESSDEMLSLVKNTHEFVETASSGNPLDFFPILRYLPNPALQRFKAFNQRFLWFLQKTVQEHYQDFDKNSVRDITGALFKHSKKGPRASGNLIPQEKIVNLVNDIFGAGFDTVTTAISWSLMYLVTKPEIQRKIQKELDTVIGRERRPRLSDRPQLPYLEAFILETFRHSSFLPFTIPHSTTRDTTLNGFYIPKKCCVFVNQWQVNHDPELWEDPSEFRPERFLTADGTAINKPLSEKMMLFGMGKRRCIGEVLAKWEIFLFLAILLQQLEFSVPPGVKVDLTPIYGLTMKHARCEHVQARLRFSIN
Chain of Cytochrome P450 2C19 (Homo sapiens) (P33261 whole entry, looked up): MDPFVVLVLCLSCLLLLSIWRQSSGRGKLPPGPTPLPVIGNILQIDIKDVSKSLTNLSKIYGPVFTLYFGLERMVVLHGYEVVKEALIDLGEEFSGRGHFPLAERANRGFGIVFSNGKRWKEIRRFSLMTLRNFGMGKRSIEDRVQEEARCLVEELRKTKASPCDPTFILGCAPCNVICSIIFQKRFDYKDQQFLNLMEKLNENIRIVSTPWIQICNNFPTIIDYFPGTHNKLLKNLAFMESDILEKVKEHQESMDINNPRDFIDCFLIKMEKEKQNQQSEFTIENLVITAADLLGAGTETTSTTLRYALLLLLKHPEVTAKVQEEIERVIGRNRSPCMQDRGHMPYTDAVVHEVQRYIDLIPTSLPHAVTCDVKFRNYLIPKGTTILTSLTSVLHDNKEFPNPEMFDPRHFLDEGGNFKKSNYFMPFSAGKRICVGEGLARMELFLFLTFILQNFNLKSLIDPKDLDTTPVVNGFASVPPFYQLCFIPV
Chain of Voltage-gated inwardly rectifying potassium channel KCNH2 (Homo sapiens) (Q12809 whole entry, looked up): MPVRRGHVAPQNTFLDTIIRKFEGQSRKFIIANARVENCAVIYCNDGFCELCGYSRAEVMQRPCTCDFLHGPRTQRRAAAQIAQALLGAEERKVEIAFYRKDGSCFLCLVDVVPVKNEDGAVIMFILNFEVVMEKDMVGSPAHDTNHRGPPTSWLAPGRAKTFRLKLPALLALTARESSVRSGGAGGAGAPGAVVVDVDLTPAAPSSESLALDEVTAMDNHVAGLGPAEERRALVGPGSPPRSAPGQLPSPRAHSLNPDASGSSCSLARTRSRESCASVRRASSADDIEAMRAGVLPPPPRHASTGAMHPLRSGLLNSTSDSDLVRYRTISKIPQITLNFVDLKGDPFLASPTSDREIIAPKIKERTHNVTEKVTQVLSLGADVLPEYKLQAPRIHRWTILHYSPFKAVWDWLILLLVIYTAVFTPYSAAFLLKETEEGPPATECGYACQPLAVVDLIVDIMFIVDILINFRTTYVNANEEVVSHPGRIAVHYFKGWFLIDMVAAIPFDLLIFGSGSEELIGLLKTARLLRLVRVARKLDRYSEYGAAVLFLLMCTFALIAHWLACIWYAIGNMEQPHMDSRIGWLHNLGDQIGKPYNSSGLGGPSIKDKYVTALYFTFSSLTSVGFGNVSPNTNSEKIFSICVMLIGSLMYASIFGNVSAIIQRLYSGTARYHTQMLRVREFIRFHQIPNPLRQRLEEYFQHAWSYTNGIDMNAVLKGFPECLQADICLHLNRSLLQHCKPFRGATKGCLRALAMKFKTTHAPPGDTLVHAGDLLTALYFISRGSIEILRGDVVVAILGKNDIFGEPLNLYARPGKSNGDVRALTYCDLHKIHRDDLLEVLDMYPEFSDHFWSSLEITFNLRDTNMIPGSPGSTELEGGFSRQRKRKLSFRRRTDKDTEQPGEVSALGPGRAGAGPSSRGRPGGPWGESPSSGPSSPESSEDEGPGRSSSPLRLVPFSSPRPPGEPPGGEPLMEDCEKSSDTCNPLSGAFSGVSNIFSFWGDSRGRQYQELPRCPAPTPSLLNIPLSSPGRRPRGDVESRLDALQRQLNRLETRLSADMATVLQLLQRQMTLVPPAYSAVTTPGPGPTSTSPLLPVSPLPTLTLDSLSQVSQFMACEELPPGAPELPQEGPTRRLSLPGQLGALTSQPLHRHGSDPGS

As for `Cc1ccc(S(=O)(=O)C(I)I)cc1`, the Potency was 12.2 µM (active) in assay [1]; 54.5 µM (active) in assay [2]; 19.3 µM (active) in [3]; 1.59 µM (active) in assay [4]; 1.12 µM (active) in [5]; 31.7 µM (active) in assay [6]. Moreover, the Potency in [7] is 39.9 µM (active).

Consider `CCc1cccc(C)c1N(C(=O)CS(=O)(=O)O)C(C)COC` (centres undefined), for which the Potency result in assay [1], in [2], in assay [3], in assay [8] and in [9] was “inactive” throughout.

Turning to `CCN(CC)c1ccc2c(c1)Oc1cc(N(CC)CC)ccc1C21OC(=O)c2ccccc21`, the Potency result in [1] and in assay [9] was “inactive” in each case. For the same compound, the Potency in assay [2] is 5.31 µM (active); in [3], 26.6 µM (active); in assay [4], 38.9 µM (active); in [5], 15.5 µM (active); in assay [7] it was 11 µM (active).

Regarding `C1=CCCC1`, the Potency entry in assay [1], in assay [2], in assay [3], in assay [4], in [5] and in assay [6] was “inactive” each time. Further, in assay [7], the Potency entry was “inactive”.

For `CC(C)C(=O)C(C)C`, the Potency entry in assay [1], in assay [2], in [3], in [4], in assay [5] and in assay [6] was “inactive” in each case. Besides, in assay [7], the Potency entry is “inactive”.

On to `COc1cc([C@@H]2c3cc4c(cc3[C@@H](O[C@@H]3O[C@@H]5CO[C@@H](C)O[C@H]5[C@H](O)[C@H]3O)[C@H]3COC(=O)[C@H]23)OCO4)cc(OC)c1O`, for which the Potency entry in assay [1], in assay [2] and in assay [9] was “inactive” throughout.

`CCCCCCCCCCCC(=O)Cl`: the Potency result in assay [1], in [2], in assay [3], in assay [8], in [6] and in [9] was “inactive” throughout. In assay [7], the Potency entry was “inactive”.

In the case of `CCCCCc1ccc(O)cc1`, the Potency result in assay [1], in assay [2] and in assay [7] was “inactive” each time. Moreover, the figures for the Potency in assay [4] and in assay [6] were 22.4 µM (active) and 63.3 µM (active), respectively.

As for `CC(C)=NNC(N)=S`, the Potency result in assay [1], in assay [2], in assay [5] and in assay [7] was “inactive” in each case. The Potency in assay [6] was 71 µM (active).

For the compound `O=C(CCCCCCCCc1cccnc1)N1CCC(C=C(c2ccccc2)c2ccccc2)CC1`, the Potency entry in assay [1], in assay [2] and in assay [8] was “inactive” in each case. Further, the Potency was 5.45 µM (active) in assay [3], 0.633 µM (active) in assay [5] and 0.399 µM (active) in assay [7].
